Data: PubChem BioAssay AID1645882 (National Center for Advancing Translational Sciences (NCATS), 2021)
Where “and” joins values, the source holds several entries; their conditions need not be identical. Identical values can stand only once. In all, about 16,000 compounds went through this assay and about 120 (0.75%) were called active. About 4% were inconclusive and are not listed. The call rests on the fitted dose curve; in most records, active means well fitted inhibition curve with a large enough effect; inconclusive means small, poorly fitted or top-dose-only effect; inactive means no such curve, though single readings can be large or run the other way. The full list was thinned out, with actives kept by preference. Some compounds were tested as several samples or in several runs, with calls that do not always agree.

What follows are compounds tested against Rap guanine nucleotide exchange factor 3 (Homo sapiens) (UniProt O95398) (assay: Validation qHTS for antagonist of cAMP-regulated guanine nucleotide exchange factor 3 (EPAC1)). Conditions: EPAC1 Rap1B-BODIPY-GDP exchange, fluorescence; series mostly up to 150 µM; activity change, negative = inhibition: at the top concentration.
Rap guanine nucleotide exchange factor 3 (Homo sapiens), sequence (O95398 whole entry, looked up): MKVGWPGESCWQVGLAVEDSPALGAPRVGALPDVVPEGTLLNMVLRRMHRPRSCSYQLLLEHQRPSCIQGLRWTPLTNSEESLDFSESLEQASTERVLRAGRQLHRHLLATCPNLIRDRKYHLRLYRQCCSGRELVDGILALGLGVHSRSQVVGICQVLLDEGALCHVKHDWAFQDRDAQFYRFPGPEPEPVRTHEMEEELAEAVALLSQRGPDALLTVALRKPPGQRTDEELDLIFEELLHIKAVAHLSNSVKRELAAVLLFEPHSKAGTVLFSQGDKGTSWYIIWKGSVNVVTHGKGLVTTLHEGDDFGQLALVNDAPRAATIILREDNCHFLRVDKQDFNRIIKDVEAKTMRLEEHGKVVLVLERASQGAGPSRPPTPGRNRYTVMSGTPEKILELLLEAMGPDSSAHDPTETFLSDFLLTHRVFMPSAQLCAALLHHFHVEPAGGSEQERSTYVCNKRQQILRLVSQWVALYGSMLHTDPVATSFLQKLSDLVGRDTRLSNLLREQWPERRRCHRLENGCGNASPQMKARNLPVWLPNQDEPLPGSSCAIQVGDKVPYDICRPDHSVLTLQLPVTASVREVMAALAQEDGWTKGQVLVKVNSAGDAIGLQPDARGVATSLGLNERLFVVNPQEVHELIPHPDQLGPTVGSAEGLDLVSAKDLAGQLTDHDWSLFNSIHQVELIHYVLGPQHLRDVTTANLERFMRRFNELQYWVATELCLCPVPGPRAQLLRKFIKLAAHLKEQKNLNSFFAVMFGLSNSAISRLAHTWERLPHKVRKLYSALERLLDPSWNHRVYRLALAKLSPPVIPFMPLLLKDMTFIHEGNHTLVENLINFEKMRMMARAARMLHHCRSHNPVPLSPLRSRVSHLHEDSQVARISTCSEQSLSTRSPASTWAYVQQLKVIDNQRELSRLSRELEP
Excerpt: Assay Provider (PI): Xiaodong Cheng Ph.D.
The University of Texas Medical Branch, […], TX
In multi-cellular eukaryotic organisms, the effects of cAMP are transduced by two ubiquitously-expressed intracellular cAMP receptors, the classic protein kinase A/cAMP-dependent protein kinase (PKA/cAPK) and the more recently discovered exchange protein directly activated by cAMP/cAMP-regulated guanine nucleotide exchange factor (EPAC/cAMP-GEF). Both PKA and EPAC are ubiquitously expressed in all tissues, and an increase in intracellular cAMP levels will lead to the activation of both PKA and EPAC. Therefore, careful dissections of the individual role and relative contribution of EPAC and PKA within the overall cAMP signaling in various model systems are critical for further elucidating the mechanism of cAMP signaling. To date no EPAC-specific antagonists and agonist, as well as isoform-specific agonists have been reported, and developing EPAC-specific pharmacological probes to determine the physiological functions that EPAC play in the overall cAMP-mediated signaling remains a major challenge within the research field. Furthermore, identified regulators of EPAC may lead to new mechanism-based therapeutic strategies specifically targeting the EPAC / cAMP-signaling components as EPAC has been implicated to play important roles in major human pathological conditions such as diabetes, heart disease, and cancer.
This qHTS will be used to screen the Molecular Libraries Small Molecule Repository (MLSMR) as a concentration-titration series using the NCGC unique quantitative screening (qHTS) platform to find activators for EPAC1. In addition, this assay will also be used as a counterscreen for the EPAC2 qHTS. This fluorescent based assay is developed and validated for EPAC1 that measures exchange using EPAC effector Rap1 complex with BODIPY-GDP, a GDP analog with a tethered fluorophores. Activators are identified by monitoring the change in fluorescence signal as the exchanged free BODIPY-GDP has a reduced fluorescence compared to Rap1-bound BODIPY-GDP. Increase in signal (activation) is the desired outcome for the EPAC1 agonist while no activity in this assay is desired for the EPAC2 agonist counterscreen.
[1] de Rooij, J., Zwartkruis, F. J., Verheijen, M. H., Cool, R. H., Nijman, S. M., Wittinghofer, A., and Bos, J.L. (1998) Nature 396, 474-477.
Briefly, three uL of reagents (100 nM EPAC1, 250 nM RAP1B-BODIPY-GDP, 50 uM GDP) were dispensed into a 1536-well Greiner black solid-bottom medium binding assay plate. Controls and test compounds (23 nL) were transferred to the plate via a Kalypsys pin tool equipped with a 1536-pin array. The plates were centrifuged at 1,000 rpm for 15 seconds followed by 5 minute incubation at room temperature. The assay plates were read at 5 minute intervals for 30 minutes in the ViewLux plate reader using 480nm excitation and 540nm emission filters. The results were normalized to the […] positive control ATA and DMSO.
Further: nearly all actives have a fitted effect of over 75% in size.
Potency means the concentration at half of the fitted maximal effect.

Activity change, negative = inhibition, inactive:
CCC1CN(CCNC(=O)c2ccccc2-n2cccn2)Cc2cc(OC)ccc2O1 (stereo not given) 21.6%, Clc1ccc2ncnc(NCc3ccc4c(c3)OCO4)c2c1 14.1% [at 201 µM], Cc1c(C(=O)N(C)Cc2cccc3ncccc23)cnn1-c1nccc(-c2ccccc2F)n1 7.94%, COc1cccc(Cn2c(=O)c(-c3cc(F)cc(F)c3)nc3cncnc32)c1 0.958%, CC(=O)[C@H](CC(C)C)NC(=O)[C@@H](CC(C)C)NC(=O)[C@H](CC(C)C)NC(=O)OCc1ccccc1 -12.2%, O=C(NCC1Cc2cccc(-c3cnccn3)c2O1)c1ccc2c(c1)OCCO2 (stereo not given) -2.15%, Cc1ncc2c(c1CNC(=O)c1ccsc1)CCN(C(=O)c1c(F)cccc1Cl)C2 8.26%, CCCCC(CC)COS(=O)(=O)O (stereo not given) -7.64%, Cc1ccc2c(c1)CN(CCC(=O)NCc1cc(C)n(C)n1)CC(C)O2 (stereo not given) 5.77%, CCOC(=O)[C@@H](C)N(C(=O)OC(C)(C)C)S(=O)(=O)N(Cc1ccccc1)[C@@H](C(=O)OC)C(C)C -6.25%, O=C1CCC(=O)N1CO 7.5%, Cc1ccc2c(/C=C/c3ccc(N(C)C)cc3)ccnc2c1C 0.259%, CCc1cccc2c(C(O)c3c[nH]c4ccccc34)c[nH]c12 (stereo not given) -21.8%, COc1cc(=O)n2c(c1C(=O)N(C)Cc1nonc1C)CCN(Cc1ccsc1)CC2 11.6%, NC(C(=O)O)c1cc(O)cc(O)c1 (stereo not given) 23.2%

Potency, inactive:
CCC1CN(CC(=O)NC(C)c2c(C)nn(C)c2C)Cc2cc(OC)ccc2O1 (stereo not given), C[N+](C)(CCCCCC[N+](C)(C)CCCN1C(=O)c2ccccc2C1=O)CCCN1C(=O)c2ccccc2C1=O, O=C(Nc1ccccc1)O[C@@H]1C[C@H]2CCCC(=O)N3CC[C@@H](C1)[C@@H]23, O=C(c1csnn1)N1CCC[C@@]2(CCN(c3ncccn3)C2)C1, Cc1ccc(C2(O)CCN(CCCC(=O)c3ccc(F)cc3)CC2)cc1

Potency, inactive and 100 µM (active):
O=C(/C=C/c1ccc(O)c(O)c1)OC(Cc1ccc(O)c(O)c1)C(=O)O (stereo not given)

Potency, active:
O=C(Nc1cccc(C(=O)Nc2ccc(S(=O)(=O)O)c3cc(S(=O)(=O)O)cc(S(=O)(=O)O)c23)c1)Nc1cccc(C(=O)Nc2ccc(S(=O)(=O)O)c3cc(S(=O)(=O)O)cc(S(=O)(=O)O)c23)c1 25.1 µM, O.O.O.O.O.O.O.O=S(=O)([O-])[O-].[Co+2] 100 µM, Oc1cc(O)c2c(c1)O[C@H](c1ccc(O)c(O)c1)[C@H](O)C2 79.4 µM, COc1ccc(-c2nc3cnc(Nc4cccc(OC)c4)nc3n(Cc3cccs3)c2=O)cc1 100 µM
